From PubChem BioAssay AID2101 (National Center for Advancing Translational Sciences (NCATS), 2009) come the findings set out here.

Screen size: about 330,000 compounds; about 300 (0.091%) were called active. Not shown: some 4% with an inconclusive outcome. Many of the other results were omitted from the sample, so actives are more common in it than they were. Values without a mark were called inactive. The call rests on the fitted dose curve; in most records, active means well fitted inhibition curve with a large enough effect; inconclusive means small, poorly fitted or top-dose-only effect, or effect the other way, or another doubt; inactive means no such curve, though single readings can be large or run the other way.
Potency means the concentration at half of the fitted maximal effect.

The test has as its target Lysosomal acid glucosylceramidase (Homo sapiens) (UniProt P04062). Description: qHTS Assay for Inhibitors and Activators of N370S glucocerebrosidase as a Potential Chaperone Treatment of Gaucher Disease.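 On activity change, negative = inhibition: 0% = full enzyme activity and -100% = no enzyme basal.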 Conditions: N370S GC spleen homogenate, 4MU-glucoside fluorescence; series mostly up to 59.4 µM; activity change, negative = inhibition: at the top concentration. The source says:
NIH Chemical Genomics Center [NCGC]
NIH Molecular Libraries Probe Production Centers Network [MLPCN]
Assay Submitter (PI): Wei Zheng
Glucocerebrosidase (GC) catalyzes the hydrolysis of beta-glucocerebroside to glucose and ceramide in lysosomes. Mutations in the glucocerebrosidase gene result in Gaucher disease, an autosomal recessive lysosomal storage disorder. Many of the mutations encountered in patients with Gaucher disease are missense alterations that may cause misfolding, decreased stability and/or mistrafficking of this lysosomal protein. […] These inhibitors include iminosugar analogs and three non-iminosugar inhibitors identified from a previous HTS of 62,000 compounds with the wild type recombinant enzyme. However, the enhancement of enzyme activity by the chaperone action of an enzyme inhibitor must be balanced against the direct inhibition of the enzyme. An enzyme activator could also function as a chaperone by binding to the enzyme and helping to correct its misfolding and mistrafficking. While activators for GC have not yet been identified, they may have better therapeutic potential than inhibitors. Therefore the discovery and development of chemical activators may provide a new strategy for the chaperone therapy.
We have optimized a new assay using N370S mutant GC derived from the spleen of a Gaucher patient. […] In addition, the MLPCN compound library has expanded, which increases the chance of finding new and better probes.
NCGC Assay Protocol Summary:
This is a fluorogenic enzyme assay with 4-methylumbelliferyl-beta-D-glucopyranoside as the substrate and N370S glucocerebrosidase from human spleen homogenate as the enzyme preparation. Upon the hydrolysis of this fluorogenic substrate, the resulting product, […] which can be detected by a standard fluorescence plate reader. Data were normalized to the controls for basal activity (without enzyme) and 100% activity (with enzyme). The AC50 values were determined from concentration-response data modeled with the standard Hill equation.
Assay buffer: 50 mM citric acid (titrated with potassium phosphate to pH 5.0), 100 mM potassium chloride, 10 mM sodium chloride, 1 mM magnesium chloride, 0.01% Tween-20.
1536-well assay protocol:
(1) Add 2 ul/well of spleen homogenate (27 ug final)
(2) Add 23 nL compounds in DMSO solution. The final titration was 0.5 nM to 58 uM.
(3) Add 2 ul of substrate (1 mM final)
(4) Incubate at 37C for 40 min.
(5) Add 2 ul stop solution (1M NaOH and 1M Glycine mixture, pH 10)
(6) Detect the assay plate in a ViewLux plate reader (PerkinElmer) with Ex=365 nm and Em=440nm.
Keywords: Glucocerebrosidase, beta-glucosidase, Gaucher Disease, pharmacological chaperone, chaperone therapy, high throughput screening, glucocerebrosidase inhibitor, MLSMR, MLSCN, NIH Roadmap, qHTS and NCGC
A general note: In qHTS, concentration-response curves come from the screen itself.
For `O=c1cc(-c2ccc(O)cc2)oc2c([C@@H]3O[C@H](CO)[C@@H](O)[C@H](O)[C@H]3O)c(O)cc(O)c12`, the “activity change, negative = inhibition” value was -9.49%. The same measure, in the same setting: then `COc1ccc2[nH]cc(CCNc3ncnc4ccc(-c5ccc(C(=O)N(C)C)cc5)cc34)c2c1`, with -20.6%; and `CCOC(=O)Cc1csc(SCC(=O)Nc2ccc(C)cc2F)n1`, with -2.81%. Same read-out and setting: then `CC[C@H](C)[C@H](NC(=O)[C@@H](N)CCC(=O)O)C(=O)N[C@@H](CC(C)C)C(=O)N[C@@H](CC(=O)O)C(=O)N[C@H](C(=O)N1CCC[C@H]1C(=O)N[C@@H](CO)C(=O)N[C@H](C(=O)O)[C@@H](C)O)C(C)C`, with -6.74%; and `N#CCC(=O)Nc1ccc(C(=O)OCC(=O)Nc2sc3c(c2C#N)CCCC3)cc1`, with -1.92%; and `CC(=O)CC(C)C`, with 4.41%.

Turning to `O=[N+]([O-])c1ccc(N=Cc2c(O)ccc3ccccc23)cc1`, the “activity change, negative = inhibition” value was 1.71%. As for `C#CCOCCOCCOCCNc1nc(N2CCN(C(=O)CCCCCCCCCCNC(=O)[C@H](CCCCN)n3cc(C)nn3)CC2)nc(N2CCN(C(=O)CCCCCCCCCCNC(=O)[C@H](CO)n3cc(CCCSC)nn3)CC2)n1`, the Potency is 15.8 µM (active). In the case of `COc1ccc(-c2ccc(C3C4C=CCCC4(C)C(=O)N3Cc3ccccc3)c(F)c2)cc1OC` (centres undefined), the “activity change, negative = inhibition” value is 2.67%. On to `CCc1ccc(CN(C)C(C)C(=O)Nc2ccc(S(=O)(=O)N3CCCC3)cc2)cc1` (centres undefined), for which the “activity change, negative = inhibition” value was -12.1%. Take `O=C1CN(Cc2ccccc2)S(=O)(=O)c2ccccc21`: the “activity change, negative = inhibition” value is -5.5%. On the same count and under the same terms, then `C#CCOCCOCCOCCNc1nc(N2CCN(C(=O)Cn3cc(CCCCN)nn3)CC2)nc(N2CCN(C(=O)[C@H](CCCCN)n3cc(CCC(=O)O)nn3)CC2)n1`, with -0.601%.

`COc1ccc(N(CC(=O)NC2CCCCCCC2)S(=O)(=O)c2c(C)nn(C)c2C)cc1`: the “activity change, negative = inhibition” value is 1.78%. On the same count and under the same terms, the figure for `CCOc1ccc(N(CC(=O)NCc2ccc(OC)cc2)S(=O)(=O)c2c(C)noc2C)cc1` is 5.25%. In the case of `C#CCOCCOCCOCCNc1nc(N2CCN(C(=O)CCCCCCCCCCNC(=O)Cn3cc(CCCCCN)nn3)CC2)nc(N2CCN(C(=O)CCCCCCCCCCNC(=O)[C@H](CO)n3cc(CCCSC)nn3)CC2)n1`, the “activity change, negative = inhibition” value was -28%. On the same count and under the same terms, then `O=c1c(O)c(-c2ccc(O)cc2)oc2ccccc12`, with 21%; and `CCCCN(CC(=O)Nc1cccc(S(=O)(=O)N2CCCC2)c1)Cc1nc2ccccc2c(=O)[nH]1`, with 12.9%. Same read-out and setting: then `COc1cc(C(=O)OCC(=O)NC23CC4CC(CC(C4)C2)C3)cc(OC)c1OC`, with -2.45%; and `CN1CCN(c2ncc3nc(-c4ccc(Cl)cc4)c(=O)n(-c4ccccc4)c3n2)CC1`, with -18.9%. With `Cc1cc(C)cc(C#CC2C=CC(Oc3ccc(C4CCCC4)cc3)C(CO)O2)c1` (centres undefined), the activity change, negative = inhibition was 7.35% [at 12.8 µM]. For `CC(=O)c1ccc(N2CCN(C(=O)c3ccc(Cl)c(S(=O)(=O)NC4CC4)c3)CC2)c(F)c1`, the “activity change, negative = inhibition” value is -16.3%. With `Oc1ccc(O)c2c(O)cccc12`, the “activity change, negative = inhibition” value is -3.42%. As for `CC1CCCC(NC(=O)c2cc(-c3ccncc3)nc3ccccc23)C1C` (centres undefined), the “activity change, negative = inhibition” value was -3.85%. Consider `CCC(C)C(N=C1NS(=O)(=O)c2ccccc21)C(=O)N1CCC(C)CC1` (centres undefined), for which the “activity change, negative = inhibition” value was 2.41%. Turning to `CCOc1[nH]n(-c2ccc(Cl)cc2)c(=O)c1C=Nc1ccc(O)cc1`, the “activity change, negative = inhibition” value was -12.7%.

`O=C(NCc1ccco1)O[C@@H]1C(=O)c2cc(Br)ccc2O[C@H]1c1ccc2c(c1)OCO2`: the “activity change, negative = inhibition” value was 0.0082%.

Take `CCn1c(=O)c(=O)n(CC)c2cc(N3CCCCC3)c(NC(=O)c3ccc(Cl)cc3)cc21`: the “activity change, negative = inhibition” value was 3.98%.

Turning to `CCOc1ccc(N(CC(=O)NC2CCCCCC2)S(=O)(=O)c2c(C)[nH]c(=O)[nH]c2=O)cc1`, the Potency is 2.51 µM (active). Still for that read-out and setting: then `COc1ccc(N(CC(=O)NC2CCCCC2)S(=O)(=O)c2c(C)[nH]c(=O)[nH]c2=O)cc1`, with 3.98 µM (active).

In the case of `Cc1ccc(C)c(NC(=O)CN(C)C(=O)c2ccc3ncsc3c2)c1`, the “activity change, negative = inhibition” value was -14.8%. The same measure, in the same setting: the figure for `CSc1ccccc1NC(=O)COC(=O)CCCOc1ccc(C)cc1` is -19.4%.

For the molecule `COc1cc(C2C(C#N)=C(C)NC3=C2C(=O)CC(C)(C)C3)ccc1O` (centres undefined), the Potency is 10 µM (active).

As to `CCC(=O)OCCNc1nc(-c2ccccc2)nc2ccccc12`, the Potency is 2 µM (active).

As to `CCOc1ccc(N(CC(=O)Nc2cccc(OC)c2)S(C)(=O)=O)cc1`, the “activity change, negative = inhibition” value was 2.19%. The same measure, in the same setting: then `CCOc1ccc(N(CC(=O)NCCc2ccc(F)cc2)S(=O)(=O)c2ccccc2)cc1`, with -4.73%; and `CCCN(c1ccc(C(C)C)cc1)S(=O)(=O)c1c(C)[nH]c(=O)[nH]c1=O`, with -1.77%. On the same count and under the same terms, the figure for `COc1cccc(N(CC(=O)NC2CCCCCC2)S(=O)(=O)c2ccccc2)c1` is -0.1%.

As to `Cc1csc(SCC(=O)N(c2ccccc2)C(C)C)n1`, the “activity change, negative = inhibition” value is -6.31%. On the same count and under the same terms, then `c1cncc(CNc2ccnc(-c3ccc4c(c3)OCO4)n2)c1`, with -11.9%; and `CC(=O)c1ccc(OCCCC(=O)Nc2ccc(C)c(S(=O)(=O)N3CCOCC3)c2)cc1`, with 0.719%. The same measure, in the same setting: then `Cc1ccc(-c2cccc([C@H]3[C@@H]4C=CC[C@@H](C)[C@@H]4C(=O)N3Cc3ccccc3)c2)cc1`, with 7.79%; and `O=C(C1CC(=O)N(C2CCCC2)C1)N1CCN(c2cccc(C(F)(F)F)c2)CC1` (centres undefined), with -9.54%. Same read-out and setting: the figure for `CC(C)C[C@@H](CC(=O)N[C@@H](CCC(=O)O)CC(=O)O)NC(=O)[C@@H]1CCCC[C@H]1NC(=O)C[C@@H](NC(=O)C[C@H](CO)NC(=O)[C@@H]1CCCC[C@H]1N)C(C)C` is -2.87%; for `COc1cc(OC)c2c(c1C(CCN1CCCCC1)c1ccc(N(C)C)cc1)OC(=O)CC2c1ccc(N(C)C)cc1` (centres undefined) it is -10.2%.
